Most compounds without a hit are left out; they make up all but 1.7% or so of the library.
HTR5A inv ctr = counter-screen for OPRM1-OPRD1 inverse agonists: human HTR5A inverse agonism; hit rate 0.083% among 340,000; inhibition, % at 9.3 µM; HTR5A cell line, luminescence; AID 504634; in the data active = inhibition mostly above about 23%, no sharp cut-off; inactive = mostly below about 18%
MIN6 prolif-1 = MIN6 beta-cell proliferation induction; hit rate 0.29% among 330,000; AID 2380; MIN6 cells proliferation, ATPlite luminescence, 48 h; cells starved in 0.2% serum; 100% = growth in 10% serum; proliferation, % at 10 µM;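 active = compounds whose signal lies at least 3.5 SD above the mean of all wells on their plate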
MOR-DOR ag = OPRM1-OPRD1 heterodimerization agonism; P35372+P41143; cells, luminescence; activation, % at 9.3 µM; hit rate 0.3% among 340,000; in the data active = activation above about 18%
Target sequence (P35372 whole entry, looked up): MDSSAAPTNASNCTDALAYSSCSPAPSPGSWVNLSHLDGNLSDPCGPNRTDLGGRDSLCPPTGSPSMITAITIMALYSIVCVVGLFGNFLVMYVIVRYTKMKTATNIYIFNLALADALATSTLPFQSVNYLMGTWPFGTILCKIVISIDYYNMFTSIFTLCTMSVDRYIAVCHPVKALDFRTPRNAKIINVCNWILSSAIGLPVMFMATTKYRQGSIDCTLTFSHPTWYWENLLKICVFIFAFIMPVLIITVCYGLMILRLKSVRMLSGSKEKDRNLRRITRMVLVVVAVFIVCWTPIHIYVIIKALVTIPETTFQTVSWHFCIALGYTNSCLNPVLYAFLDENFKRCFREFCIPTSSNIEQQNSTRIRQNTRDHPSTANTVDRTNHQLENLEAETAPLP
Target sequence (P41143 whole entry, looked up): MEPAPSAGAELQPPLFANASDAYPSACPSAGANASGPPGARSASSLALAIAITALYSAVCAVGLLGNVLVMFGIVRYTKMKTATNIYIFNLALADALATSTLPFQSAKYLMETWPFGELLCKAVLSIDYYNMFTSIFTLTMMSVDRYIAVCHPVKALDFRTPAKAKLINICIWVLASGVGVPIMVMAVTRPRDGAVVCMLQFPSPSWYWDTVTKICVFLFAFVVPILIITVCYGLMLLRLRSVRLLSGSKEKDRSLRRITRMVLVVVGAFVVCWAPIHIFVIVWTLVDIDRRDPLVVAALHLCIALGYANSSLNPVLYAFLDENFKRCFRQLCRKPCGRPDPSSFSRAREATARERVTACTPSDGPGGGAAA
MOR-DOR inv ag = inverse agonists of human mu-delta opioid receptor heterodimerization. P35372+P41143. cell-based MOR-DOR heterodimer luminescence, inverse agonism. inhibition, % at 9.3 µM. hit rate 0.21% among 340,000. AID 504357; in the data active = inhibition above about 22%, passing the limit was not always enough
HTR5A ag ctr = counter-screen for OPRM1-OPRD1 agonists: human HTR5A agonism; activation, % at 9.3 µM; hit rate 0.61% among 340,000; P47898; HTR5A agonist assay, luminescence, cell-based; in the data active = activation mostly above about 9.5%, no sharp cut-off; inactive = mostly below about 7.6%
V-ATPase pH = yeast V-ATPase proton transport regulation by pHLuorin; S. cerevisiae, pHLuorin cytosolic pH fluorescence; response, % at 10 µM; hit rate 0.37% among 350,000; AID 504577; in the data active = response mostly above about 7.3%, no sharp cut-off; inactive = mostly below about 5.4%; also: actives read high
MIN6 prolif-2 = confirmation of inducers of beta-cell replication in MIN6 cells. AID 463095. 920 tested, under 10 active. shares compounds with MIN6 prolif-1. proliferation increase, % at 50 µM. MIN6 beta-cell proliferation, ATPlite luminescence, 48 h; cells kept in 0.2% serum; scaled between 0.2% and 10% serum;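 active = proliferation increase above 40% at any of the four tested concentrations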
Each line names hits and unclear results; the compound was inactive in the other large screens (follow-up assays come after a bar, where shown).

O=C(CN1CCN(S(=O)(=O)c2ccc(Br)s2)CC1)NCC1CCCCC1	none (no result: HTR5A inv ctr, MIN6 prolif-1, MOR-DOR ag, MOR-DOR inv ag, HTR5A ag ctr)
COC(=O)N[C@H](CC(C)=O)c1ccccc1	MIN6 prolif-1 12 (no result: HTR5A inv ctr, MOR-DOR ag, MOR-DOR inv ag, HTR5A ag ctr, V-ATPase pH) | MIN6 prolif-2 inactive
COc1nc(N/N=C/c2ccc(C)cc2)nc(N2CCCCC2)n1	MIN6 prolif-1 7.4 | MIN6 prolif-2 inactive
O=C(O)C1Sc2[nH]c(=O)sc2C2c3ccc(O)cc3OC(=O)C12 (stereo not drawn)	none
CNC(=S)NNC(=O)CCn1nc(C)c(Br)c1C	none
CC(C)(C)NC(=O)CN(Cc1cccs1)C(=O)c1csnn1	none
COc1ccc(Cl)cc1CNC[C@H]1O[C@@H](n2ccc(N)nc2=O)[C@H](O)[C@@H]1O	none (no result: HTR5A inv ctr, MIN6 prolif-1, MOR-DOR ag, MOR-DOR inv ag, HTR5A ag ctr)
O=C1CCC(C(=O)N2CCSCC2)CN1Cc1ccc(Cl)cc1 (stereo not drawn)	MIN6 prolif-1 27 | MIN6 prolif-2 inactive
O=C(CSc1nnc(-c2ccc(Cl)cc2)n1-c1ccc(Cl)cc1)N/N=C/c1ccccc1C(=O)O	none (no result: HTR5A inv ctr, MOR-DOR ag, MOR-DOR inv ag, HTR5A ag ctr, V-ATPase pH)
CCN(CC)S(=O)(=O)c1ccc(OC)c(NC(=O)c2cc([N+](=O)[O-])ccc2N2CCOCC2)c1	none (no result: HTR5A inv ctr, MIN6 prolif-1, MOR-DOR ag, MOR-DOR inv ag, HTR5A ag ctr)
CN(C)S(=O)(=O)c1ccc(C(=O)Nc2ccc(Cl)cc2)cc1	none
CCOC(=O)c1c(NS(C)(=O)=O)sc2c1CCC(C)C2 (stereo not drawn)	MIN6 prolif-1 7.3 | MIN6 prolif-2 inactive
O=C(CCNC(=O)c1ccco1)Nc1ccc(Cl)cc1	none
O=C(NNC(=O)C1CCN(c2ncccn2)CC1)c1ccncc1	none
Cc1ccc(S(=O)(=O)N2CCN(C(=O)c3nn(C(C)C)c(=O)c4ccccc34)CC2)cc1C	MIN6 prolif-1 5.4 | MIN6 prolif-2 inactive
COc1ccc(Nc2nc(N(C)c3ccccc3)nc(N)c2[N+](=O)[O-])cc1	MIN6 prolif-1 10 | MIN6 prolif-2 inactive
CCCCC(=O)Nc1ccccc1C#N	MIN6 prolif-1 5.8 | MIN6 prolif-2 inactive
O=C(NCC1CCCO1)c1ccccc1OCc1ccc(Cl)cc1 (stereo not drawn)	MIN6 prolif-1 15 | MIN6 prolif-2 inactive
CC(C)CC1=NC(C(F)(F)F)(C(F)(F)F)c2c(n(CC(C)C)c(=O)[nH]c2=O)N1	MIN6 prolif-1 6.6 | MIN6 prolif-2 inactive
Cn1c(SCC(=O)NCc2ccco2)nnc1C1CCCC1	none
CCc1ccc(S(=O)(=O)/N=C2\C=C(Nc3ccc(C(=O)O)cc3)C(=O)c3ccccc32)cc1	none
Cc1ccc(S(=O)(=O)Nc2cc(S(=O)(=O)N3CCOCC3)ccc2NCC2CCCO2)cc1 (stereo not drawn)	MIN6 prolif-1 15 | MIN6 prolif-2 inactive
O=C(CN1c2cccc3cccc(c23)S1(=O)=O)NCCc1ccc(F)cc1	none
COc1ccc(Cn2c(CCCO)nc3ccccc32)cc1OC	MIN6 prolif-1 5.7 | MIN6 prolif-2 inactive
CCOC(=O)c1cc[nH]c1CC(=O)NC	MIN6 prolif-1 8.5 | MIN6 prolif-2 inactive
N#Cc1ccc(OCC(=O)NCC2COc3ccccc3O2)cc1 (stereo not drawn)	MIN6 prolif-1 11 | MIN6 prolif-2 inactive
O=C(NCCc1c[nH]c2ccccc12)/C(=C\c1ccco1)NC(=O)c1ccco1	none
CCOc1cc(/C=N/n2cnnc2)ccc1OCC(=O)Nc1ccccc1OC	MIN6 prolif-1 8.0 | MIN6 prolif-2 inactive
CC1=C(C(=O)N(C)C)CC(CC(=O)NCCCN(C)C)C(=O)N1CCC1=CCCCC1 (stereo not drawn)	none (no result: HTR5A inv ctr, MIN6 prolif-1, MOR-DOR ag, MOR-DOR inv ag, HTR5A ag ctr)
N/C(=N\OC(=O)Cc1ccccc1)c1cccc(Br)c1	none
CSc1nc(=S)c2[nH]c(=S)[nH]c2[nH]1	none (no result: MIN6 prolif-1)
COc1ccc(C(=O)CN2C(=O)c3ccccc3C2=O)cc1	none (no result: HTR5A inv ctr, MOR-DOR ag, MOR-DOR inv ag, HTR5A ag ctr)
CCCCCCNC(=O)OC12CN(C(=O)OC(C)C)N(C(=O)OC(C)C)CC1(O)CN(S(=O)(=O)c1ccc(C)cc1)C2 (stereo not drawn)	none (no result: HTR5A inv ctr, MIN6 prolif-1, MOR-DOR ag, MOR-DOR inv ag, HTR5A ag ctr)
Cc1cccc(C)c1OCC(=O)NC1CC1	none
CCc1c(C)c(C#N)c2nc3ccccc3n2c1N(C)C	MIN6 prolif-1 6.0 | MIN6 prolif-2 inactive
Cc1ccc(S(=O)(=O)N(CC(O)CN2C(=O)NC(C)(C)C2=O)c2ccccc2)cc1 (stereo not drawn)	MIN6 prolif-1 8.8 | MIN6 prolif-2 inactive
Cc1ccccc1C(=O)OCC(=O)NCC1COc2ccccc2O1 (stereo not drawn)	MIN6 prolif-1 12 | MIN6 prolif-2 inactive
OC(CN1CCN(c2ccccc2F)CC1)c1ccc(F)cc1 (stereo not drawn)	none
CCc1nc(CN2CCN(Cc3ccc(F)c(F)c3)C(CCO)C2)c(C)[nH]1 (stereo not drawn)	MIN6 prolif-1 8.6 | MIN6 prolif-2 inactive
COC(=O)N[C@H](CC(C)=O)c1cccc(C(F)(F)F)c1	none
S=c1[nH]ccn1-c1cccc(Cl)c1	none
COc1ccccc1OCC(=O)Nc1cccc(-c2nnc(-c3ccco3)o2)c1	none
Cc1cnc(NS(=O)(=O)c2ccc(N)cc2)nc1-c1ccccc1O	none (no result: HTR5A inv ctr, MIN6 prolif-1, MOR-DOR ag, MOR-DOR inv ag, HTR5A ag ctr)
Cc1cc(C(=O)CSc2nnc(-c3ccccc3)n2-c2ccccc2)c(C)n1-c1ncn[nH]1	MIN6 prolif-1 6.9 | MIN6 prolif-2 inactive
O=C(O)CCc1ccc(-c2ccc(Cl)cc2)n1CC(=O)O	MIN6 prolif-1 5.8 | MIN6 prolif-2 inactive
O=C1CCCC/C=C\C[C@H](CC(=O)N(CCO)Cc2ccccc2)C(=O)N2CCC[C@@H]2CO1	none
CCC(C(=O)Nc1cc(C)nn1-c1nc(C)cc(C)n1)c1ccccc1 (stereo not drawn)	MIN6 prolif-1 6.1 | MIN6 prolif-2 inactive
CCOC(=O)/C(C#N)=C1/C=C(C)c2ccccc2N1	MIN6 prolif-1 7.1 | MIN6 prolif-2 inactive
FC(F)Sc1nnc(-c2cccs2)n1-c1ccccc1	MIN6 prolif-1 9.6 | MIN6 prolif-2 inactive
Cc1cccc(-n2ncc3c(=O)[nH]c(SCC(=O)N4CC(=O)Nc5ccccc54)nc32)c1	MIN6 prolif-1 11 | MIN6 prolif-2 inactive
CC(C)n1c(SCc2ccc(Cl)cc2)nc2c1c(=O)[nH]c(=O)n2C	MIN6 prolif-1 5.6 | MIN6 prolif-2 inactive
Cc1cc(C)c(C#N)c(SCc2ccc(C#N)cc2)n1	MIN6 prolif-1 12 | MIN6 prolif-2 inactive
COCCC(=O)N1CCC(Oc2ccc(C(=O)N(C)C3CCCCC3)cc2)CC1	MIN6 prolif-1 6.6 | MIN6 prolif-2 inactive
CCCCn1c(SCC(=O)c2cc(OC)ccc2OC)nc2cc(S(N)(=O)=O)ccc21	MIN6 prolif-1 0.0 | MIN6 prolif-2 inactive
CCN1C(=O)N(CC)C2C1N(C(C)=O)C(=O)N2C(C)=O (stereo not drawn)	MIN6 prolif-1 8.2 | MIN6 prolif-2 inactive
CC(C)CNC(=O)CN(C1CCCCC1)S(=O)(=O)c1ccccc1	MIN6 prolif-1 9.1 | MIN6 prolif-2 inactive
COCCN(C(=S)Nc1ccccc1OC)C(C)c1cccs1 (stereo not drawn)	none
O=C(Oc1cccc(F)c1)c1ccc2c(=O)n3c(nc2c1)CCC3	none
CCN(CC(=O)Nc1cccc(S(=O)(=O)N2CCOCC2)c1)Cc1ccccc1	none
COC(=O)c1cnc(N2CCOCC2)nc1C(F)(F)F	MIN6 prolif-1 6.3 | MIN6 prolif-2 inactive

From PubChem BioAssay
